Values joined by “and” are separate entries in the source; they are usually repeats but may differ in a detail not shown here. Equal entries are not always repeated. Inconclusive results are not listed. A call without a number means that no potency is given here. Where a structure was tested more than once in an assay, its records may differ in their call. Active and inactive are the calls of the source. Calls come from the whole dose curve; as a rule, active = well fitted activation curve with a large enough effect in the main read-out, with a control signal flat (not every such curve was filed as active); inconclusive = small, poorly fitted or top-dose-only effect, or effect the other way, or a change in a side signal; inactive = flat fitted curve, though single readings scatter.
Each molecule was assayed against 3',5'-cyclic-AMP phosphodiesterase 4B (Homo sapiens) (UniProt Q07343) (assay: qHTS Assay for Inhibitors of PDE-IV (AID 607)). Conditions: HEK293 ACTOne CNG channel cells, membrane potential fluorescence; series mostly up to 22.9 µM; activation (PDE inhibition): at the top concentration.
Summary of the method: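 HEK293 ACTOne cells with CNG channel (1000/well), endogenous PDE4; membrane potential dye, compounds up to 22.9 uM final. Fluorescence Ex 535/Em 590; RO 20-1724 (100 uM final) as reference.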
Potency is the fitted concentration of half-maximal effect.

Chain of 3',5'-cyclic-AMP phosphodiesterase 4B (Homo sapiens) (Q07343 whole entry, looked up): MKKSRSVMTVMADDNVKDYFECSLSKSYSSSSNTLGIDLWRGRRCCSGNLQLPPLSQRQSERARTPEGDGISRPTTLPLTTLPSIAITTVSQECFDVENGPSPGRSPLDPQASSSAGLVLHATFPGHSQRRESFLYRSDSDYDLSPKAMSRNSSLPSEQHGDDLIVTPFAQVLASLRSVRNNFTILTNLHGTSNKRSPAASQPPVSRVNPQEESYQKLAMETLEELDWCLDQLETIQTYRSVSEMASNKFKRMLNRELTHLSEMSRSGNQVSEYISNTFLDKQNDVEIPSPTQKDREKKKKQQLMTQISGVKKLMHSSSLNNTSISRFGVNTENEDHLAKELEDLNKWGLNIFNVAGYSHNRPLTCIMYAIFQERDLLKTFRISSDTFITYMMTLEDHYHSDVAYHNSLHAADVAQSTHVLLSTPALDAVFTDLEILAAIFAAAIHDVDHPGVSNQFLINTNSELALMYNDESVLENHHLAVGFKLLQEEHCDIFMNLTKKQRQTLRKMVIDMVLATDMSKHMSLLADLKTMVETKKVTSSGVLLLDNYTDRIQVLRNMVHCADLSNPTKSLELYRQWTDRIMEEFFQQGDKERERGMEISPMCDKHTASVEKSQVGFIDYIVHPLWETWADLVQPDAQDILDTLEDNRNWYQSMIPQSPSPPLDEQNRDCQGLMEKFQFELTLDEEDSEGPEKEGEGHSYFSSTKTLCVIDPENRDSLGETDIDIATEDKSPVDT

Row | Structure (SMILES) | activation (PDE inhibition) | Potency
1 | O=C(CCCN1CCC(O)(c2ccc(Cl)cc2)CC1)c1ccc(F)cc1 | 16.1% (inactive) | –
2 | O=C1N(c2ccccc2)c2ccccc2C1(Cc1ccncc1)Cc1ccncc1 | – | inactive
3 | CN1C(C(=O)Nc2ccccn2)=C(O)c2ccccc2S1(=O)=O | – | inactive
4 | O=c1c(O)c(-c2ccc(O)c(O)c2)oc2cc(O)cc(O)c12 | – | inactive
5 | CNCCCC12CCC(c3ccccc31)c1ccccc12 | 29.2% (inactive) | –
6 | NCCCCCC(=O)O | – | inactive
7 | CN(Cc1cnc2nc(N)nc(N)c2n1)c1ccc(C(=O)N[C@@H](CCC(=O)O)C(=O)O)cc1 | -24.5% (inactive) | –
8 | CN(C)C(=O)C(CCN1CCC(O)(c2ccc(Cl)cc2)CC1)(c1ccccc1)c1ccccc1 | – | inactive and 3.79 µM (active)
9 | O=C(c1ccc(F)cc1)C1CCN(CCn2c(=O)[nH]c3ccccc3c2=O)CC1 | – | inactive
10 | O=c1c(-c2ccc(O)cc2)coc2cc(O)cc(O)c12 | -9.28% (inactive) | –
11 | Cc1cnc(C(=O)NCCc2ccc(S(=O)(=O)NC(=O)NC3CCCCC3)cc2)cn1 | – | inactive
12 | Cn1ccc2cc3c(cc21)CCN3C(=O)Nc1cccnc1 | -1.23% (inactive) | –
13 | CN1CCN(CCCN2c3ccccc3Sc3ccc(Cl)cc32)CC1 | – | inactive
14 | CN(C)CCC=C1c2ccccc2C=Cc2ccccc21 | – | inactive
15 | CC[C@@]1(O)C(=O)OCc2c1cc1n(c2=O)Cc2cc3c(CN(C)C)c(O)ccc3nc2-1 | -7.76% (inactive) | –
16 | NCCc1cnc[nH]1 | -17.8% (inactive) | –
17 | CN(C)C(=N)N=C(N)N | 2.02% (inactive) | –
18 | OCCN(CCO)c1nc(N2CCCCC2)c2nc(N(CCO)CCO)nc(N3CCCCC3)c2n1 | – | inactive
19 | CC[N+](CC)(CC)CCOc1cccc(OCC[N+](CC)(CC)CC)c1OCC[N+](CC)(CC)CC | – | inactive

Source: PubChem BioAssay (NCATS)
